From PubChem BioAssay (NCI) come the findings set out here.

This is part of a sample that, as a whole, favours compounds with a hit. Of some 83,000 tested, about 20% had one in any assay.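 For each line, cells grew in 96-well plates with the test compound present at a single concentration for 48 hours.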 Values without a mark were called inactive. Active and inactive are the calls of the source. Rule for the calls: active = growth percent below 10; inactive = the rest.

The assay deals with HL-60(TB) leukemia. As to the kind of experiment: NCI-60 one-dose screen, 48 h (100 = growth as untreated, 0 = no growth, -100 = all killed). As to conditions: 10 µM unless noted.
`NC(=O)Nc1ccc2ncnc(Nc3cccc(O)c3)c2c1`: the growth is 105%.

Consider `C=CCn1c(C)nc2ccc(Nc3nc(Nc4ccc(F)cc4)nc4ccccc34)cc21`, for which the growth was 51.6%.

As for `O=c1cc/c(=N\Nc2ccccc2)c(=O)/c1=N/Nc1ccccc1`, the growth was 138%.

On to `COc1cc(NC(=O)c2cc(O)c(CC=C(C)C)c(O)c2)cc2c1O[C@]1(C)CC[C@@H](O)C(C)(C)[C@H]1C2`, for which the growth is 9.12% (active).

Regarding `CC(C)c1ccc(Nc2n[nH]c(=S)s2)cc1`, the growth is 97.7%.

Regarding `COc1cc(-c2cc(C(=O)N3CCN(C(=O)c4ccccc4NCc4ccco4)CC3)nc3cc(-c4ccccc4)nn23)cc(OC)c1OC`, the growth was 11.6%.

`O=C1CCCN1C1CCN2CCCc3cccc1c32` (stereo not given): the growth was 92.7%.

As to `Nc1ccn(C2CC(O)C(CO)O2)c(=O)n1` (stereo not given), the growth is 86.1%.

For `N#Cc1cc(-c2nc3ccccc3s2)c(=O)n(NS(=O)(=O)c2ccccc2)c1N`, the growth was 103%.

On to `C[C@]12CC[C@@H]3c4ccc(OS(=O)(=O)O)cc4CC[C@H]3[C@@H]1CC[C@@H]2NS(=O)(=O)c1ccc(-c2ccccc2)cc1`, for which the growth was 43.9%.

Regarding `CCOc1cc(C2C(Cl)C(=O)N2n2cnnc2)ccc1O` (stereo not given), the growth was 101%.

Consider `CCOC(=O)c1c(C)nc2ccccc2c1/C=C/c1ccc(F)cc1`, for which the growth was 85.7%.

For the compound `CCOC(=O)c1ccc(N(C=O)CCC(=O)CCl)cc1`, the growth was -28.6% (active).

`CCN1C(=O)N(CC)C2C1N=C(SCc1ccc(Cl)cc1)N2/N=C/C=C/c1ccccc1OC` (stereo not given): the growth is 37.9%.

As for `N=C1CCC(=N)c2c1c(O)c1ccccc1c2O`, the growth was 129%.

Turning to `S=C1N(c2ccccc2)CN(C2CCCCC2)CN1c1ccccc1`, the growth is 96.1%.

`c1ccc2[nH]c(-c3cc(-c4ccc5c(c4)OCO5)n[nH]3)nc2c1`: the growth was 13.3%.

Take `OCCNC(=S)Nc1ccc(-c2nc(N3C[C@H]4CC[C@@H](C3)O4)c3cccn3n2)cc1`: the growth is 38.2%.

Consider `COc1cc(Cc2cc(-c3ccccc3)nn(Cc3ccccc3)c2=O)cc(OC)c1OC`, for which the growth is 19.3%.

`CN(C)CCOc1nc2c3ccncc3cc(-c3cccc(Cl)c3)c2c2cnccc12`: the growth was 33.4%.

On to `COc1ccc2nc(-c3ccc(OC)c(OC)c3)cc(-c3nnc(SCC(=O)Nc4ccc(C(C)=O)cc4)o3)c2c1`, for which the growth was 77.7%.

On to `COc1cc(OC)cc(-c2ccc(-c3ccc(C(=N)N)o3)o2)c1`, for which the growth is 4.66% (active).

On to `Nc1nc(N)c(-c2ccc(Cl)c(Cl)c2)c(CBr)n1`, for which the growth is 59.5%.

`O=C1c2c(c3c4cccnc4[nH]c3c3ccc4ccccc4c23)C(=O)N1O`: the growth is 5.07% (active).

As for `O=C(CCCCCCSc1nc(-c2ccccc2)cc(-c2ccc(Cl)cc2)n1)NO`, the growth was -37.5% (active).

Take `COc1ccc(CCN2CCC(CN(C)Cc3cnn(-c4ccccc4)c3)CC2)cc1`: the growth was 6.41% (active).

As to `CCNCCCn1c2c(c3ccc([N+](=O)[O-])cc3c1=O)C(=O)c1cc(OC)cnc1-2`, the growth is -36% (active).

Turning to `CCCCCCNC(=O)Oc1ccc(/C(=C(/C)Cc2ccc(OC)cc2)c2ccc(OCCN3CCCCC3)cc2)cc1`, the growth is 57.9%.

As for `OCc1ccc(N2CCc3cccc(F)c3C2)cc1Cl`, the growth is 80.5% [0.1 µM].

With `CCC1CCc2nc3sc(C(=O)Nc4cccc(F)c4)c(N)c3cc2C1` (stereo not given), the growth is 23%.

Consider `COc1cc(C2C3=C(COC3=O)Nc3cc4c(cc32)CCC4)cc2c1OCO2` (stereo not given), for which the growth was 10.4%.

On to `O=C1c2ccccc2C(=O)c2c(O)c(Cl)cc(O)c21`, for which the growth is 122%.

On to `CCCCCCCCCCCCNC(=O)[C@H]1CSC(c2cc(Br)cs2)N1` (stereo not given in full), for which the growth is -36.9% (active).

As for `CCOC(=O)C1C(C(=O)OCC)C2C(=O)C3C(C(=O)OCC)C(C(=O)OCC)C3C(=O)C12` (stereo not given), the growth was 96.7%.

Regarding `Cn1cc(-c2csc(-c3cn(C)c4ncccc34)n2)c2cc(F)cnc21`, the growth was 86.4%.

As for `CCCCC(CCCC)(S(=O)(=O)CC)S(=O)(=O)CC`, the growth is 94.7%.

In the case of `c1csc(-c2nc(-c3cc4ccccc4c(N4CCOCC4)n3)cs2)c1`, the growth was 121%.

In the case of `NC(=O)NC(=O)/C=C/C(=O)OCCCl`, the growth is 91.6%.

With `COc1cc2nc(Cc3ccc(C)cc3)[nH]c(=O)c2cc1OC`, the growth was 98.7%.

Take `Cc1cn([C@]2(CF)O[C@H](CO)C2C)c(=O)[nH]c1=O` (stereo not given in full): the growth was 105%.
